# Source: PubChem BioAssay
# FAS TE block: inhibitors of human fatty acid synthase thioesterase domain; P49327; recombinant FAS-TE, OMFH fluorogenic substrate, fluorescence endpoint; inhibition, % at 15 µM; actives 0.67% (n = 360,000);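 active means compounds whose normalised, plate-corrected inhibition of enzyme fluorescence in the single-dose primary screen is 50% or more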;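 further: 0% = DMSO with enzyme and 100% = substrate without enzyme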
# MIN6 prolif: MIN6 beta-cell proliferation induction; AID 2380; proliferation, % at 10 µM; MIN6 cells proliferation, ATPlite luminescence, 48 h; cells starved in 0.2% serum; 100% = growth in 10% serum; actives 0.29% (n = 330,000);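 active means compounds whose signal lies at least 3.5 SD above the mean of all wells on their plate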;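 further: 0% = DMSO-treated cells in low-serum medium and 100% = 10% serum control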
# MPTP inh: inhibitors of mitochondrial permeability transition pore | isolated mouse mitochondria, Ca2+ swelling absorbance, 30 min | inhibition, % at 10 µM | actives 1.4% (n = 360,000) | AID 602449;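 active means inhibition of 50% or more, scaled per plate between neutral and stimulator controls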;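 further: 0% = DMSO wells given calcium and 100% = 1 mM EGTA wells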
# GRIN3A LBD mod: modulates the human NR3A ligand-binding domain | NR3A LBD differential scanning fluorimetry, Tm shift; 0% = protein alone, 100% = glycine-bound protein | Tm shift relative to glycine control, % at 25 µM | actives 2.5% (n = 340,000);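 active means melting temperature shift of at least 10% of the positive control shift, at one fixed dose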
# p-CIP stab down: lowers stability of the mouse p/CIP coactivator protein. decrease of EGFP signal, % at 10 µM. actives 0.01% (n = 290,000). F442A p/CIP-EGFP cells, EGFP fluorescence, 16 h. AID 1984. Q05BA5;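 active means EGFP signal decrease of at least 30% at 10 µM or well 3 SD below plate mean, unless failing retest; inactive means the rest, including hits failing retest or dose response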
# Rh123 counter: mitochondrial membrane potential, counter-screen. shares compounds with MPTP inh. isolated mitochondria, Rhodamine 123 fluorescence. inhibition, % at 10 µM. actives 78% (n = 5,000). AID 624504; in the data active means inhibition above about 22%;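 further: 0% = DMSO vehicle and 100% = positive control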
# MPTP abs DR: MPTP inhibition, dose response swelling confirmation. shares compounds with MPTP inh. isolated mitochondria swelling, absorbance. IC50, µM. actives 58% (n = 780). AID 651561; in the data active means IC50 below about 20 µM
# MPTP cs DR: MPTP inhibitor counter-screen activity, dose response. shares compounds with MPTP inh. isolated mitochondria counterscreen, fluorescence read-out. IC50, µM. actives 49% (n = 780). AID 651564; in the data active means IC50 below about 80 µM
# The depositor's hits bear a star; i = inactive; · = not tested or not shown. Sampled rows, rich in hits. Any-hit rate of the full collection: about 4.1%.
SMILES,FAS TE block,MIN6 prolif,MPTP inh,GRIN3A LBD mod,p-CIP stab down,Rh123 counter,others
CCC(C)c1ccccc1NC(=O)COC(=O)c1ccc2[nH]c3c(c2c1)CCCC3 (stereo not given),34.3,-6.8,82.9*,7.4,2.1,72.7*,
CS(=O)(=O)c1ccc(C(=O)NCc2ccccc2F)cc1,-3.0,-2.1,-0.8,-0.5,1.9,·,
Cc1cc(C)cc(NC(=O)C(Sc2nnc(C)c(=O)[nH]2)c2ccccc2)c1 (stereo not given),-2.7,-4.0,0.8,0.5,-0.5,·,
CC(C)COC(=O)NCC12C=CC(O1)C1C(=O)N(c3ccc(Cl)cc3)C(=O)C12 (stereo not given),-1.1,-1.3,84.9*,3.5,2.3,8.7,
CNc1cc(-c2cc(OC)ccc2OC)ncn1,-6.6,·,0.0,·,·,·,
Cc1cc2nc(-c3ccc(SCc4ccc(C#N)cc4)nc3)[nH]c2cc1C,14.3,-4.5,67.4*,-1.2,-6.0,66.0*,
C=CCn1c(SCC(=O)N(C)C)nc2cc(C(=O)O)ccc2c1=O,-0.7,-5.2,0.0,-0.9,-2.3,·,
COCCn1c(SCc2csc(-c3ccccc3)n2)nc2ccccc21,20.7,-3.3,70.3*,-1.6,5.0,41.0*,
CN(Cc1cn(C)nc1-c1ccc(Oc2ccccc2)cc1)Cc1cnc2ccccn12,1.6,-5.7,68.8*,-4.8,-7.3,56.5*,
O=c1oc2ccccc2c(Nc2ccccc2O)c1[N+](=O)[O-],-4.5,-0.5,0.4,5.3,-4.9,·,
O=c1cc(O)c(-c2ccc(Cl)cc2)c(Cl)[nH]1,-5.9,0.8,1.9,-1.9,-11.3,·,
CCOC(=O)c1ccc(NC(=O)Oc2cc(C)c(Cl)cc2C(C)C)cc1,6.3,-2.9,63.9*,14.7*,-6.2,68.6*,
CC(=O)c1sc(Nc2nc(C)cc(C)n2)nc1C,-6.2,-3.0,-0.8,-1.8,17.7,·,
CCNC1=C(Cl)C(=O)c2ccccc2C1=O,-1.6,-5.0,3.5,-0.9,-7.2,·,
O=C(NC1CCCCC1)c1cc2ccccc2cc1O,5.9,-5.6,114.9*,-1.3,-11.4,49.3*,
COc1ccc(NC(=O)C2(C)Cc3c(-c4cccc(NC(C)=O)c4)ccnc3O2)cn1 (stereo not given),-6.3,·,-0.4,·,·,·,
CC(=O)Nc1sc(N/N=C/c2ccc(O)cc2)nc1-c1ccc(C)cc1,3.9,-2.4,1.1,0.0,2.1,·,
Cc1cc(C)c2nc(N(CCCN(C)C)C(=O)c3ccc4c(c3)OCCO4)sc2c1,3.3,-7.0,88.7*,3.4,·,-18.2,
O=[N+]([O-])c1ccc(N=Nc2ccc(O)c3ccccc23)cc1,-11.1,·,98.1*,19.8*,·,79.4*,
NC(=O)c1cccc(-c2ccnc3c2CC(C(=O)Nc2cccc(C(F)(F)F)c2)O3)c1 (stereo not given),3.6,·,0.8,·,·,·,
C/C(=N\OCc1nc2ccccc2c(=O)n1/N=C/c1cc([N+](=O)[O-])ccc1O)c1ccccc1,14.6,-6.5,74.5*,4.7,-3.2,50.6*,
COc1ccc(OC)c(-c2csc(NC(=O)COC(=O)C3CCC3)n2)c1,4.2,-5.4,-0.9,-2.4,·,·,
O=C(CCCn1c(SCC(=O)c2ccc(O)c(O)c2)nc2ccccc2c1=O)NCC1CCCO1 (stereo not given),-8.6,0.9,5.4,-1.9,0.2,·,
c1ccc(COc2ccc(-c3cc4nc(NCCCn5ccnc5)ccn4n3)cc2)cc1,-22.1,·,1.0,·,·,·,
CC(C)Cc1ccc(S(=O)(=O)N2CCN(c3ccccn3)CC2)cc1,4.0,0.2,3.3,0.6,-3.2,·,
SMILES,FAS TE block,MIN6 prolif,MPTP inh,GRIN3A LBD mod,p-CIP stab down,Rh123 counter,others
CC(C)(C)c1ccc(C(=O)OC/C(O)=C(\C#N)c2nc3ccccc3s2)cc1,5.0,0.0,97.2*,17.5*,-2.5,70.2*,
O=C(CCc1ccccc1)NC(NC(=S)Nc1cccc(Cl)c1)C(Cl)(Cl)Cl (stereo not given),0.2,-3.4,94.3*,37.8*,10.0,78.1*,
CCc1ccc(/C=C\C(=O)N2CCc3ccccc3C2)cc1,8.1,-3.6,60.7*,-1.9,-7.9,36.4*,
CCOc1ccc(Br)cc1S(=O)(=O)Nc1ccc(NC(=O)c2ccccc2C)cc1,-4.1,0.0,0.6,-3.7,-10.3,·,
CCOc1ccc(NC(=O)CN2CCN(c3ccc(F)cc3)CC2)cc1S(=O)(=O)N1CCCC1,7.6,·,0.7,·,·,·,
CCN(CC)c1ccc(/C=N/N(c2ccccc2)c2ccccc2)c(O)c1,32.4,-2.7,97.4*,2.4,-7.0,53.6*,
O=C(Nc1ccccc1F)c1ccc(CNS(=O)(=O)c2cccc(C(F)(F)F)c2)cc1,-7.2,-0.8,0.3,-0.2,5.1,·,
CCC(=O)N1CCc2cc(S(=O)(=O)Nc3ccc4c(c3)OCCO4)ccc21,-0.1,-1.6,81.2*,-0.8,-5.2,58.5*,
O=C(Nc1cccnc1Cl)c1ccc(Cl)cc1,0.8,-1.4,-0.2,-1.2,3.0,·,
O=C(Nc1ccc(Cl)cc1)Nc1nc(-c2sccc2Br)cs1,-3.4,-2.4,40.9,-0.1,-4.7,·,
O=C(NCc1cccs1)Nc1cccc(Cl)c1,-1.6,-0.8,1.5,-8.2,·,·,
ClCc1nc2ccccc2c2ccccc12,3.8,-3.7,63.5*,1.3,-3.6,-6.4,MPTP abs DR=4.62*;MPTP cs DR=>80
Cn1cc(CN2CCN(c3ccccc3)CC2)c2ccccc21,3.7,-2.9,60.9*,2.3,-8.1,-10.2,MPTP abs DR=i;MPTP cs DR=>80
O=C(Nc1ccc2ccccc2c1)c1ccccc1O,3.1,-7.4,98.2*,20.1*,-17.3,92.2*,
O=[N+]([O-])c1ccc(NN=Cc2cc(Br)ccc2O)nc1,46.1,·,75.3*,31.3*,·,59.0*,
O=[N+]([O-])c1ccc(N/N=C2\CC3CC=CC23)c([N+](=O)[O-])c1 (stereo not given),26.3,-6.6,91.8*,0.0,-11.6,75.1*,
Cc1ccc(NC(=S)NCc2ccc(Cl)cc2)c(OC(F)F)c1,19.2,-6.7,62.5*,0.2,0.4,97.4*,
C=CCNC(=O)Nc1ccc(F)c(Cl)c1,-2.3,-0.1,7.8,8.5,-7.5,·,
Cc1cc(OCc2cc(C(=O)N3CCC(Oc4cccnc4)CC3)no2)cc(C)c1Cl,28.6,-7.4,68.6*,-12.5,-9.4,102.4*,
CC(NC(=O)c1cc(COc2ccc3ncccc3c2)on1)c1ccc(F)cc1 (stereo not given),6.3,-6.2,94.0*,-0.7,-11.4,85.8*,
Cc1ccc(C)c(NC(=O)c2cc3ccccn3n2)c1,-2.1,-2.4,52.8*,0.1,0.0,5.1,MPTP abs DR=i;MPTP cs DR=>80
